# Cycloheximide cs: counter-screen for Shiga toxin inhibitors: cycloheximide protein synthesis inhibition | cell reporter, cycloheximide protein synthesis inhibition counterscreen | actives 12% (n = 300,000) | max response, %; in the data active means max response mostly above about 13%, no sharp cut-off; inactive means mostly below about 14%; further: read at 38.3 µM for the half of the compounds with a filed dose; 0% is about no effect
# Shiga inhibitor: blocks Shiga toxin action in Vero cells; Vero cells, Shiga toxin protein synthesis inhibition reporter; inhibition, % at 38.7 µM; actives 9.2% (n = 290,000); AID 2315; in the data active means inhibition mostly above about 28%, no sharp cut-off; inactive means mostly below about 43%; further: 0% is about no effect
# Sm TGR inh: S. mansoni TGR enzyme inhibition; AID 485364; actives 3% (n = 360,000); purified TGR, DTNB reduction, TNB absorbance 405 nm; Potency, µM (titrated, usually from 114 µM), without a hit: top-dose activity change, negative = inhibition, hits mostly inhibitors; active means well fitted inhibition curve with a large enough effect; inconclusive means small, poorly fitted or top-dose-only effect; inactive means no such curve, though single readings can be large or run the other way; further: potency means the concentration at half of the fitted maximal effect; on the % scale 0 is the no-effect control and ±100 the full control effect; nearly all actives have a fitted effect of over 60% in size
#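 TGR 20 nM + NADPH 100 uM (dispensed conc.), cpd preinc 15 min RT; start with NADPH (500 uM addition) then DTNB (15 mM addition). Kinetic TNB absorbance, 405 nm filter. Four-parameter Hill fit across titration.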
# FMDV antiviral: foot and mouth disease virus antiviral activity; Potency, µM (titrated, usually from 57.9 µM), inactives show top-dose activity change, negative = inhibition, actives largely listed as inhibitors; actives 1.2% (n = 410,000); FMDV antiviral cell-based qHTS; AID 1159524; calls by dose curve; tested in HEK293T cells; further: read-out not given here; potency means the concentration at half of the fitted maximal effect; on the % scale 0 is the no-effect control and ±100 the full control effect; nearly all actives have a fitted effect of over 45% in size
# * = called active by the depositor; ? = inconclusive; · = no result given. Compounds with a hit are over-represented: about 12% of the library has one in this group of screens.
SMILES,Cycloheximide cs,Shiga inhibitor,Sm TGR inh,FMDV antiviral
N=C1C(c2nc(-c3ccc(Cl)cc3)cs2)=C(O)CN1NC(=O)c1ccc(O)cc1,23*,25,1%,39%
CNC(=O)CSc1nc(N)c2c3c(sc2n1)CCC3,9,2,-11%,22%
COc1cccc(NC(=O)CSc2nc3c(sc4ccccc43)c(=O)n2CCCN2CCCC2)c1,16*,39*,-3%,-16%
Cc1cnc(NC(=O)c2ccc3c(c2)C(=O)N(Cc2ccco2)C3=O)s1,13*,3,-5%,3%
CCC(=O)N1CC(=O)Nc2ccc(C)cc2C1c1ccc(F)cc1 (stereo not given),·,·,4%,-25%
CCc1ccc(CNC(=O)c2cc(=O)[nH]c3ccc(S(=O)(=O)N4CCCCC4)cc23)cc1,·,·,4%,-8%
CC(C)C[C@@H](CSc1ccc(Br)cc1)N1CCN(C)CCC1=O,40*,57*,?,55%
COc1cc(OC)cc(C(=O)Nc2cccc3cccnc23)c1,-2,-5,3%,10%
CCc1ccccc1NC(=O)CN(c1ccccc1OC)S(=O)(=O)c1ccc(C)cc1,·,·,1%,-10%
CCN(Cc1ccccc1)S(=O)(=O)c1ccc(F)c(C(=O)Nc2ccc(C(C)C)cc2)c1,·,·,8%,?
COc1ccc(C(=O)N2c3ccccc3C=CC2C#N)cc1 (stereo not given),11,-9,-31%,0%
COc1cc(OC)c(C2Nc3cccc4cccc(c34)N2)c(OC)c1,-1,-5,?,?
CCCCc1ccc(NC(=O)c2cc(-c3ccc(C)c(F)c3)on2)cc1,·,·,-15%,4%
O=C(c1cc2nc(-c3ccco3)cc(C(F)(F)F)n2n1)N1CCN(c2ccccc2)CC1,-3,-11,?,·
CC(NS(=O)(=O)c1ccccc1)C1COc2ccccc2O1 (stereo not given),31*,2,0%,-17%
COCCC(=O)N1CCC(Oc2ccc(C(=O)N(C)CCCC3CCCC3)cc2)CC1,26*,57*,-2%,1%
COc1ccc(NC(=O)COC(=O)COc2cccc3c2OC(C)(C)C3)cc1,·,·,2%,-21%
COc1cc(/C=C(\C#N)c2ccccn2)ccc1OCc1ccccc1,31*,77*,-9%,39%
Fc1ccc(-c2nnc(CN3CCN(c4ccccn4)CC3)o2)cc1,·,·,4%,-7%
Cc1cccc(OCCCn2c(=O)oc3ccccc32)c1,22*,50*,9%,30%
Cc1ccc(CN2C(=O)c3ccccc3NC23CCN(Cc2ccccc2)CC3)cc1,-2,35,7%,0%
O=C1C2C3C=CC(C4CC34)C2C(=O)N1/N=C/c1c[nH]c2ccccc12 (stereo not given),46*,115*,1%,32%
COc1ccc(OCCN2C(=O)c3ccccc3C2=O)cc1,29*,90*,1%,53%
C/C(=N\NC(=O)c1nn(C)cc1Cl)c1ccncc1,31*,46*,7%,16%
CCOCCCNC(=O)c1ccc2c(=O)n(CCc3ccc(OC)c(OC)c3)c(=O)[nH]c2c1,·,·,-3%,-22%
SMILES,Cycloheximide cs,Shiga inhibitor,Sm TGR inh,FMDV antiviral
CCOC(=O)N1CCC(=NNc2nc3ccccc3s2)CC1,71*,77*,2%,-17%
CCc1cccc(C)c1NC(=O)CCn1nc(C)c2c(C)n(-c3ccccc3)nc2c1=O,·,·,1%,-3%
Oc1ccc(C=Nc2ccccc2-c2nc3ccccc3[nH]2)c(O)c1,13*,51,3%,17%
Oc1ccc2oc3c(c2c1/C=N/n1cnnc1)CCCC3,17,26,-5%,6%
Cc1ccc(N2C(=O)C3C4C=CC(CNC(=S)Nc5cccc(Cl)c5)(O4)C3C2=O)cc1 (stereo not given),-5,-6,4µM*,-8%
O=C(Nc1nc2c(F)cc(F)cc2s1)C1CCN(C(=O)c2ccc(F)cc2)CC1,·,·,-19%,-12%
CCCN(CCC)C(=O)CC(c1ccccc1)c1ccco1 (stereo not given),-1,2,14µM*,-11%
CCOc1ccc2nc(NC(=O)c3ccccc3)sc2c1,·,·,8%,?
N#Cc1c(N)oc(-c2ccco2)c1-c1ccco1,1,-4,35µM*,0%
COc1ccc(NC(=O)CSc2nc3c(oc4ccccc43)c(=O)n2-c2ccccc2)cc1OC,·,·,25%,-3%
COC(=O)CCCNC(=O)CC1C(=O)NCCN1Cc1ccoc1 (stereo not given),-2,17,45µM*,-4%
